The nature of the experiment: M. tuberculosis growth inhibition, HTS (AID 1259417).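 Further: bacteria grown with compound for 5 days at 37 °C.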 The note with it: stronger effect = higher value, concentration not given here.
Where [1] appears, read: M. tuberculosis DsRed fluorescence growth inhibition.
Where [2] appears, read: M. tuberculosis growth inhibition.

Out of some 1,100 compounds screened, about 760 (69%) were called active. How the calls were made is not given here. So high a share suggests a set chosen from earlier hits. The list shows a part of the results.

On to `O=C(C=Cc1cccs1)N(CCCn1ccnc1)c1nc2ccccc2s1`, for which the inhibition runs as follows: under setting [1], 98.3% (active); under setting [2], 99.1%.

Take `Cc1cc(=O)[nH]c(-n2nc(C)cc2C)n1`: the inhibition under setting [1] was 91.4% (active) and the inhibition under setting [2] worked out at 94.9%.

Turning to `COc1ccc(CCNc2cc(C)nc3c(-c4ccccc4)c(C)nn23)cc1OC`, the inhibition runs as follows: under setting [1], 98.5% (active); under setting [2], 98.9%.

For the compound `CCn1c2ccccc2c2cc(CN3CCC(N4CCN(c5ccccc5)CC4)CC3)ccc21`, the inhibition is -3.76% (inactive) under setting [1] and -28% under setting [2].

Take `O=C(CCNc1ccc(-c2ccccc2)cc1)c1ccco1`: the inhibition runs as follows: under setting [1], 34.2% (active); under setting [2], 84.3%.

On to `CCOC(=O)c1c(CSc2ccccc2)n(-c2ccccc2)c2ccc(O)c(CN(C)C)c12`, for which the inhibition is, setting by setting: under setting [1], 92.7% (active); under setting [2], 91.9%.

`CC(C)(C)c1ccc(C(=O)Nc2sc3c(c2C(=O)NCC2CCCO2)CCCC3)cc1` (stereo not given): the inhibition reads like this: under setting [1], 12.8% (inactive); under setting [2], -13.4%.

With `Cc1ccc(S(=O)(=O)NC(=O)Oc2cccc3cccnc23)cc1`, the inhibition is, setting by setting: under setting [1], -0.272% (inactive); under setting [2], -10.4%.

Consider `Cc1ccc(-c2c[n+](CC(=O)Nc3nc(-c4ccc(F)cc4)cs3)c3n2CCC3)cc1`, for which the inhibition reads like this: under setting [1], 15.8% (inactive); under setting [2], 14.8%.

As for `COC(=O)c1c(NC(=O)c2cccc(OC)c2)sc2c1C(C(=O)OC)CC2` (stereo not given), the inhibition runs as follows: under setting [1], 1.52% (inactive); under setting [2], -13.4%.

Take `CCCC(=O)OCCNc1cc(SCc2ccco2)c2nonc2c1[N+](=O)[O-]`: the inhibition is, setting by setting: under setting [1], 22% (inactive); under setting [2], 21%.

On to `Cc1ccc(-c2nnc(NC(=O)c3c(F)cccc3F)o2)c(C)c1`, for which the inhibition runs as follows: under setting [1], 2.49% (inactive); under setting [2], -10.3%.

As to `CCOC(=O)c1cc(-c2csc(COc3ccccc3Cl)n2)on1`, the inhibition reads like this: under setting [1], 98.1% (active); under setting [2], 98.8%.

`CC(C)(C)c1ccc(OCCn2c(N)nc3ccccc32)cc1`: the inhibition runs as follows: under setting [1], 70.4% (active); under setting [2], 90.4%.

For the compound `COC(=O)c1ccc(NC(=O)CSc2nnc(Cc3ccc(OC)cc3)o2)cc1`, the inhibition was 18.7% (active) under setting [1] and 53.1% under setting [2].

As for `COc1cccc(OCC(=O)c2ccc(Br)cc2)c1`, the inhibition is -3.18% (inactive) under setting [1] and -10.7% under setting [2].

In the case of `CC(C)C(=O)N1CCN(c2ccc(NC(=O)c3ccc([N+](=O)[O-])o3)cc2)CC1`, the inhibition by setting is: under setting [1], 99.1% (active); under setting [2], 100%.

On to `O=C(CSc1ccc(Cl)cc1)Nc1ccc(Br)cn1`, for which the inhibition is, setting by setting: under setting [1], 2.64% (active); under setting [2], 38%.

On to `COC(=O)COc1ccc2cc(-c3ccc(OC)c(OC)c3)c(=O)oc2c1`, for which the inhibition under setting [1] is 26.7% (active) and the inhibition under setting [2] was found to be 45%.

For `Cc1cc(C)c(-n2c(O)c(/C=C3\C=CC=N3)c(=O)[nH]c2=O)c(C)c1`, the inhibition is 97.7% (active) under setting [1] and 98.6% under setting [2].

For the compound `COCCNS(=O)(=O)c1ccc(-c2ccc(C)cc2)cc1`, the inhibition is 98.6% (active) under setting [1] and 98.3% under setting [2].

For the compound `O=C1c2cccc3cccc(c23)C(=O)N1CCN1CCN(CC(O)COc2ccccc2Cl)CC1` (stereo not given), the inhibition under setting [1] is -4.11% (inactive) and the inhibition under setting [2] is -8.38%.

With `O=C(NCc1ccc2c(c1)OCO2)c1cnn2c1NC(c1cccs1)CC2C(F)(F)F` (stereo not given), the inhibition reads like this: under setting [1], 100% (active); under setting [2], 94.1%.

For the compound `CCOC(=O)c1sc(NC(=O)c2c(F)c(F)c(F)c(F)c2F)c(C(=O)OCC)c1C`, the inhibition reads like this: under setting [1], 93.8% (active); under setting [2], 88.9%.

As to `CCCCSc1ccc(NCCC(=O)c2ccco2)cc1`, the inhibition is, setting by setting: under setting [1], 29.9% (active); under setting [2], 60.7%.

As to `O=C(Nc1nnc(-c2ccccc2)o1)c1ccco1`, the inhibition under setting [1] was 20.9% (active) and the inhibition under setting [2] was found to be 32.7%.

As to `COc1ccc(Cl)c2sc(N(CCCn3ccnc3)C(=O)c3cccs3)nc12`, the inhibition by setting is: under setting [1], 59.9% (active); under setting [2], 61.3%.

For `O=C(CSc1nnc(Cc2ccccc2)o1)Nc1ccc2c(c1)OCO2`, the inhibition was 5.38% (inactive) under setting [1] and -1.39% under setting [2].

`NC(CC(=O)c1ccc(Cl)cc1Cl)C(Cl)(Cl)Cl` (stereo not given): the inhibition is, setting by setting: under setting [1], 99.7% (active); under setting [2], 99.4%.

As for `CC(C)(C)c1ccc(C(=O)Nc2nccs2)cc1Br`, the inhibition was 17.6% (inactive) under setting [1] and -5.32% under setting [2].

Take `Cc1ccc2nc(/C(C#N)=C/c3c[nH]c4ccc(Br)cc34)[nH]c2c1`: the inhibition is 19.3% (inactive) under setting [1] and 22.8% under setting [2].

As to `Cc1ccc(NC(=O)c2ccc(OCC(=O)OC3CCCCC3)cc2)cc1`, the inhibition by setting is: under setting [1], 53.4% (active); under setting [2], 78.1%.

As to `O=C(CSc1ccc(Cl)cc1)Nc1ccc(Cl)c(C(F)(F)F)c1`, the inhibition is 0.0104% (inactive) under setting [1] and -15.8% under setting [2].

For `Cc1nc(SCc2csc(C)n2)c2c3c(sc2n1)CCCC3`, the inhibition reads like this: under setting [1], 13.5% (inactive); under setting [2], -7.63%.

As for `CCOC(=O)CSc1nnc(-c2cc(OC)c(OC)c(OC)c2)o1`, the inhibition runs as follows: under setting [1], 85.2% (active); under setting [2], 90.4%.

Consider `CC(C)(C)NC(=O)COC(=O)c1snc(C(=O)NC2CCCCC2)c1N`, for which the inhibition is, setting by setting: under setting [1], 21.4% (active); under setting [2], 66.6%.

Regarding `CC(C)OC(=O)COc1ccc2cc(-c3ccccc3)c(=O)oc2c1`, the inhibition by setting is: under setting [1], 61.1% (active); under setting [2], 80.6%.

As for `COc1ccccc1-c1coc2cc(OCC(=O)OCc3ccccc3)ccc2c1=O`, the inhibition under setting [1] is 36.9% (active) and the inhibition under setting [2] turned out to be 64.7%.

For the compound `COC(=O)c1c(-c2ccc(Cl)cc2)csc1NC(=O)c1c(F)c(F)c(F)c(F)c1F`, the inhibition by setting is: under setting [1], 91.1% (active); under setting [2], 87.2%.

Regarding `CN(C)c1ccc(Nc2ncnc3ccc(Br)cc23)cc1`, the inhibition runs as follows: under setting [1], 100% (active); under setting [2], 99.4%.

For `O=C(c1cccs1)N(CCCn1ccnc1)c1nc2c(Cl)cccc2s1`, the inhibition is, setting by setting: under setting [1], 91.1% (active); under setting [2], 98.4%.

As for `CCCC1(O)CC(c2ccc(Cl)cc2)NC(c2ccc(Cl)cc2)C1C` (stereo not given), the inhibition is, setting by setting: under setting [1], 8.53% (inactive); under setting [2], -21.7%.

On to `Cc1c(C)n2c3c(=O)[nH]c(=O)n(C)c3nc2n1-c1ccccc1O`, for which the inhibition was 97.2% (active) under setting [1] and 92.8% under setting [2].

As to `NC(=O)c1c(NC(=O)c2cc3ccccc3oc2=O)sc2c1CCCCCC2`, the inhibition is 3.53% (inactive) under setting [1] and -10.8% under setting [2].

On to `COc1ccc(Nc2ccccc2N)cc1`, for which the inhibition runs as follows: under setting [1], 96% (active); under setting [2], 97.4%.

Values taken from PubChem BioAssay AID1259417 (TB Discovery Research, Infectious Disease Research Institute, 2018).
